Shown are actives, neighbours in structure and some others; about 15% of the full set was active somewhere.
TDP1 cell noCPT = qHTS for Inhibitors of human tyrosyl-DNA phosphodiesterase 1 (TDP1): qHTS in cells in absence of CPT; Potency, µM (highest dose often 46.2 µM), inactives show top-dose activity change, negative = growth inhibition, actives largely listed as inhibitors; DT40 Tdp1-/- hTDP1 cells, no CPT, ATP luminescence, 48 h; 15% of 420,000 active; further: nearly all actives have a fitted effect of over 55% in size
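Luminescent ATP content (CellTiter-Glo) served as the growth readout. Knockout chicken DT40 cells expressing human TDP1 were exposed to compounds without camptothecin for a minimum 48 hr at 37 °C.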
RORgamma inh = qHTS for inhibitors of ROR gamma transcriptional activity; Nuclear receptor ROR-gamma (Mus musculus), P51450; Drosophila S2 Gal4-RORgamma UAS-luciferase reporter, 20 h; Potency, µM (series often up to 53.6 µM), for inactives: at the top dose activity change, negative = inhibition, hits mostly inhibitors; 5.4% of 310,000 active; further: nearly all actives have a fitted effect of over 60% in size
Target sequence (P51450 whole entry, looked up, the tested form may be a part): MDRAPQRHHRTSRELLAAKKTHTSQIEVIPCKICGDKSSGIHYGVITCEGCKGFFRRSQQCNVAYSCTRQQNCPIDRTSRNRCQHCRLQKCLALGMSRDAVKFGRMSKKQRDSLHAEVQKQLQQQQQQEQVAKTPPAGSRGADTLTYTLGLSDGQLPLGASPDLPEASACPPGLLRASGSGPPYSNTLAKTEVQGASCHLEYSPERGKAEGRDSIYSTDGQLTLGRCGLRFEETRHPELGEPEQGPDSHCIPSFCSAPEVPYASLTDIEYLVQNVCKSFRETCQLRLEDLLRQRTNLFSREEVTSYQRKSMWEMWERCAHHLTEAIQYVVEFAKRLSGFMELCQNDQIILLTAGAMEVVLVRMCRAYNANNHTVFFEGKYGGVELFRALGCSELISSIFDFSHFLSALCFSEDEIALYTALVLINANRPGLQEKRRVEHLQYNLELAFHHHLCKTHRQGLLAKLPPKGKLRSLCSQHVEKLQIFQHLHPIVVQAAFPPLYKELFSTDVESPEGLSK
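Compounds are pin-transferred onto Drosophila Schneider cells expressing a copper-inducible Gal4–ROR gamma transactivation domain fusion. After 1 hr, copper sulfate is added to 700 uM final; luciferase is read 20 hr later.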
12-LOX inh = Primary qHTS assay for inhibitors of human arachidonate 12S-lipoxygenase (ALOX12): Round 2; Polyunsaturated fatty acid lipoxygenase ALOX12 (Homo sapiens), P18054; purified 12hLO, xylenol orange hydroperoxide absorbance; Potency, µM (titrated, usually from 108 µM), without a hit: top-dose activity change, negative = inhibition, usual class: inhibitors; 1.1% of 580,000 active
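Purified human 12hLO at 150 nM in 25 mM Hepes, 0.01% Triton X-100, pH 7.0, preincubated 15 min at room temperature with compound. Reaction started with 40 uM arachidonic acid, 30 min at room temperature. Hydroperoxide measured by Fe-xylenol orange, 573/405 nm absorbance ratio.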
TDP1 cell CPT = qHTS for Inhibitors of human tyrosyl-DNA phosphodiesterase 1 (TDP1): qHTS in cells in presence of CPT. chicken DT40 Tdp1-/-;hTDP1 cells + 20 nM CPT, ATP luminescence, 48 h. Potency, µM (series often up to 46.2 µM), inactives show at the highest dose activity change, negative = growth inhibition, usual class: inhibitors. 12% of 420,000 active. AID 686979, 2013; further: nearly all actives have a fitted effect of over 55% in size
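Cell growth measured by CellTiter-Glo luminescence after a minimum 48 h, 37 C compound exposure with 20 nM CPT in Tdp1-knockout DT40 cells stably expressing hTDP1, seeded 400/well; qHTS titration format.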
Gal4-VP16 FLuc = VP16 counterscreen qHTS for inhibitors of ROR gamma transcriptional activity | Drosophila S2 Gal4-VP16 UAS-luciferase, luminescence, 20 h | Potency, µM (titrated, usually from 53.6 µM), without a hit: at the top dose activity, negative = inhibition, usual class: inhibitors | 3.5% of 310,000 active | AID 2546, 2010;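 further: Gal4-VP16 expression switched on by copper sulfate through the metallothionein promoter; nearly all actives have a fitted effect of over 50% in size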
ELG1 repair inh = qHTS screen for small molecules that inhibit ELG1-dependent DNA repair in human embryonic kidney (HEK293T) cells expressing luciferase-tagged ELG1; Potency, µM (titrated, usually from 46.1 µM), for the others: at the highest dose activity change, negative = inhibition, actives largely listed as inhibitors; HEK293T ELG1-luciferase reporter, luminescence, 16 h; DNA damage induced by 5-fluorouridine; 2.3% of 330,000 active; further: nearly all actives have a fitted effect of over 55% in size
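Luminescence from the luciferase reporter, measured 30 min after ONE-Glo reagent at room temperature, was the read-out. Beforehand, 2,000 cells per well were exposed for 16 hr at 37 °C to 5-fluorouridine together with compound or vehicle.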
Active calls of the source: *; ? = inconclusive; . = no result shown; ! = not confirmed by another sample; [ ] = remark or other dose. The call rests on the fitted dose curve; in most records, active means well fitted curve in the direction sought with a large enough effect; inconclusive means small, poorly fitted or top-dose-only effect, or another doubt; inactive means no such curve, though single readings can be large; an effect the other way counts as inactive or inconclusive. On the % scale 0 is the no-effect control and ±100 the full control effect; potency means the concentration at half of the fitted maximal effect.

SMILES	TDP1 cell noCPT	RORgamma inh	12-LOX inh	TDP1 cell CPT	Gal4-VP16 FLuc	ELG1 repair inh
O=C(Nc1cccc2c(=O)[nH][nH]c(=O)c12)c1ccc([N+](=O)[O-])cc1	-17.4%	.	-12.4%	8.2µM*	.	.
COC(=O)[C@@]12C[C@@H](CC(=O)N3CCN(C(=O)c4ccco4)CC3)C(=O)N(Cc3ccc4c(c3)OCO4)C1=CCC(C)(C)C2	20.6µM*	.	-8.3%	18.4µM*	.	.
COc1ccc(S(=O)(=O)N(CCc2ccccc2)CC(=O)N/N=C/c2ccc3c(c2)OCO3)cc1	?	28.0%	-9.7%	?	-1.2%	16.4µM*
CC1=NN(c2ccccc2)C(=O)/C1=C\C=C\c1ccccc1	7.31µM*	8.91µM*	?	4.61µM*	?	18.3µM*
CSC(C)C(=O)NC(C)c1ccccc1Br (centres undefined)	.	.	6.9%	.	.	.
CN(c1ccc(F)cc1)S(=O)(=O)c1ccc(Cl)c(C(=O)NCC2CCCO2)c1 (centres undefined)	?	.	1.9%	?	.	16.0%
Cc1cccc(/C=C2/S/C(=N/N=C3\CC4CCC3(C)C4(C)C)NC2=O)c1 (centres undefined)	20.6µM*	8.91µM*	0.2%	?	?	-22.0%
COc1ccccc1C(=O)N1CCN(c2cc(C(F)(F)F)nc(C)n2)CC1	.	.	2.8%	.	.	.
Cc1ccc(C(=O)CC(=O)COc2ccc(Cl)cc2)cc1	14.6µM*	12.6µM*	?	?	10µM*	?
COc1ccc(C2CN=NC23CCCc2ccccc2C3=O)cc1 (centres undefined)	23.1µM*	?	0.0%	?	9.7%	?
Cc1ccc(C(=O)N2CCc3cc(CNC(=O)CSc4ccccc4)ccc32)cc1	14.6µM*	.	-19.9%	14.6µM*	.	.
CCOc1ccc(NC(=O)c2cn(CC(C)C)c(=O)c3c2c2ccccc2n3C)cc1	8.2µM*	15.8%	7.0%	?	-12.6%	?
Cc1cccc(NC(=S)NC2CC3CCC(C2)N3Cc2ccco2)c1C (centres undefined)	-7.1%	-43.8%	1.1%	-28.1%	-12.5%	2.7%
O=C(C1CCN(c2ncnc3c2nc2n3CCCCC2)CC1)N1CCCCC1	?	-13.3%	3.3%	-33.0%	12.8%	-0.5%
Cc1ccccc1OCc1n(CC(=O)OC2CC(C)CCC2C(C)C)c2ccccc2[n+]1C (centres undefined)	2.59µM*	?	?	10.3µM*	17.8µM*	11.6µM*
CCOC(=O)C1=C(C)Nc2nnnn2C1c1cccc(OC)c1OC (centres undefined)	-3.6%	42.5%	-25.5%	-15.7%	2.5%	-27.3%
Cc1ccc(Cl)cc1-n1ncc2c(NC3CCCC3)ncnc21	.	.	-55.3%	.	.	.
COc1ccc(-c2nnc(SCC(=O)N(Cc3ccccc3)C(C)(C)C)o2)cc1OC	13µM*	20.0%	-12.6%	23.1µM*	-15.7%	-0.5%
O=C(COc1ccccc1Cl)Nc1ccc(N2CCCC2)cc1	-9.6%	0.0%	402.7%	-4.8%	0.9%	?
COc1ccc(-c2noc(CCC(=O)NCCN3CCN(c4ccccc4F)CC3)n2)cc1	14.6µM*	10.2%	0.0%	16.4µM*	?	?
COc1ccc(-c2noc(C(=O)O)c2[C@@H](C)NC(=O)CC(C)C)cc1	.	.	-18.4%[176 µM]	.	.	.
O=C(O)c1ccc(-c2ccc(/C=N/Nc3ccc([N+](=O)[O-])cc3)o2)cc1	-25.6%	24.2%	?	?	1.5%	17.9%
CCOc1ccc2c(c1)cc(C(=O)NCc1ccco1)n2C	.	.	17.8µM*	.	.	.
COc1ccccc1CNc1nc(NCc2ccccc2F)c2sccc2n1	4.11µM*	.	.	2.91µM*	.	.
NS(=O)(=O)c1ccc(NC(=O)Nc2ccc(Cl)cc2)cc1	16.4µM*	?	-6.8%	-7.0%	?	?
SMILES	TDP1 cell noCPT	RORgamma inh	12-LOX inh	TDP1 cell CPT	Gal4-VP16 FLuc	ELG1 repair inh
CCn1c(SCC(=O)Nc2ccc3c(c2)OCO3)nc2c(-c3ccc(C)cc3)csc2c1=O	.	.	2.3%	.	.	.
CON(C)C(=O)CC(CNC(=O)OC(C)(C)C)c1ccc(Cl)cc1 (centres undefined)	14.6µM*	.	-4.1%	?	.	2.5%
COc1ccc(C2c3c(n(C)c4ccccc34)C(=O)N2CC(=O)Nc2ccccc2F)cc1 (centres undefined)	?	.	-14.9%	16.4µM*	.	.
CS(=O)(=O)N1CCN=C1SCc1ccc([N+](=O)[O-])cc1	6.0%	17.1%	0.2%	11.7%	5.3%	-18.3%
Cn1ncc2c(NCc3cccc(Cl)c3)ncnc21	?	.	-61.1%	14.6µM*	.	.
COCCNC(=O)N1CCN(c2oc(-c3ccco3)nc2C#N)CC1	.	.	-17.2%	.	.	.
Cc1ccc2nc(C(Cl)(Cl)Cl)nc(N/N=C/c3ccc([N+](=O)[O-])cc3)c2c1	16.4µM*	.	8.2%	?	.	.
Cc1cc(C)c2c(N)c(C(=O)N3CCCCCC3)sc2n1	-24.1%	-30.0%	-19.9%	14.6µM*	9.7%	13.9%
CCN1c2cc(C(=O)Nc3cccc(Cl)c3)ccc2C(=O)N2CCCCCC21 (centres undefined)	.	.	5.4%	.	.	.
COc1ccc(Cl)cc1NC(=O)c1ccccc1C	-24.2%	-2.1%	4.7%	-24.0%	28.4%	?
O=C(OCc1ccccc1)C1CCCN1C(=O)c1ccccc1[N+](=O)[O-] (centres undefined)	16.4µM*	19.4%	-1.7%	14.6µM*	-8.4%	-28.8%
COC(=O)c1c(-c2ccc(Cl)cc2)noc1N1CCN(c2ccc(OC)cc2)CC1	25.9µM*	.	-3.3%	23.1µM*	.	.
COc1cccc(CNC(=O)Cn2c(=O)cc(C)c3c(C)nn(C)c32)c1OC	18.4µM*	.	-16.1%	23.1µM*	.	.
COc1ccc(C(=O)N2CCCC(CN3CCOCC3)CC2)cc1OC (centres undefined)	.	.	-2.5%	.	.	.
S=c1[nH]nc(-c2ccncc2)n1/N=C/c1cccc(Cl)c1	-27.7%	4.47µM*	?	-21.5%	-23.4%	-7.3%
c1ccc(-n2nnnc2Sc2ncnc3sc4c(c23)CCCC4)cc1	3.26µM*	?	0.1%	4.11µM*	?	?
Cc1cc(Nc2ccccc2Cl)n2nc(-c3ccco3)nc2n1	25.9µM*	.	10.6%	?	.	.
CCCCn1c(=O)[nH]c(=O)c2c1nc(CSc1nnnn1CC(C)C)n2CC	.	.	-13.0%	.	.	.
CCCCSc1nc2sc3c(c2c(=O)n1-c1ccc(OC)cc1)CCN(C)C3	?	-11.2%	?	?	-5.2%	14.0%
Cc1ccc(-n2ncc3c(N4CCCC4)ncnc32)c(C)c1	-7.8%	-14.9%	-1.0%	-3.5%	-14.6%	1.4%
O=C(CC1CCCCC1)N1CCCC(c2nc(-c3ccc(S(=O)(=O)N4CCCC4)cc3)no2)C1 (centres undefined)	15.8µM*	11.5%	?	23.1µM*	2.1%	?
O=C(CCc1ccccc1)NCC12CC3CC(CC(C3)C1)C2	.	.	22.0%	.	.	.

High-throughput results from PubChem.
